# Laboratory results from article PMC8384837, “Expanding the binding specificity for RNA recognition by a PUF domain”.
# Key:
# Assay in all cases: yeast three-hybrid, YBZ-1, SC-Leu-His + 0.5 mM 3-AT, 4 days
# Conditions in all cases: tags: N-Gal4 AD-HA kept; label: inside an RPR1-promoter hybrid RNA with tandem MS2 sites; ssRNA
# PUM1 PUF domain R5-TRS = PUM1 PUF domain R5-TRS (Homo sapiens, UniProt Q14671 828-1176, C1007T;Q1011S)
# Method in brief: (§1)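 Sequencing with Illumina followed PCR amplification of the repeat regions from transformants grown four days on SC-Leu (input) or SC-Leu-His + 0.5 mM 3-AT (selection). The transformants were strain YBZ-1 with a LexA–MS2 coat fusion and a HIS3 reporter, carrying Pumilio-1 PUF domain libraries and matching RNA elements. The interaction score is the log change in variant frequency from input to selection, computed in log2 with a pseudocount of 1 for absent variants.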
# PUM1 PUF domain R5-PLK = PUM1 PUF domain R5-PLK (Homo sapiens, UniProt Q14671 828-1176, C1007P;R1008L;Q1011K)
# Method in brief: as §1
# PUM1 PUF domain R8-KFS = PUM1 PUF domain R8-KFS (Homo sapiens, UniProt Q14671 828-1176, N1122K;Y1123F;Q1126S)
# Method in brief: as §1
# PUM1 PUF domain R8-RHK = PUM1 PUF domain R8-RHK (Homo sapiens, UniProt Q14671 828-1176, N1122R;Y1123H;Q1126K)
# Method in brief: as §1
# PUM1 PUF domain R4-PHT = PUM1 PUF domain R4-PHT (Homo sapiens, UniProt Q14671 828-1176, N971P;Q975T)
# Method in brief: as §1
# PUM1 PUF domain R6-CFM = molecular target: T1, PUM1 PUF domain R6-CFM (Homo sapiens, UniProt Q14671 828-1176, N1043C;Y1044F;Q1047M)
# T1 sequence: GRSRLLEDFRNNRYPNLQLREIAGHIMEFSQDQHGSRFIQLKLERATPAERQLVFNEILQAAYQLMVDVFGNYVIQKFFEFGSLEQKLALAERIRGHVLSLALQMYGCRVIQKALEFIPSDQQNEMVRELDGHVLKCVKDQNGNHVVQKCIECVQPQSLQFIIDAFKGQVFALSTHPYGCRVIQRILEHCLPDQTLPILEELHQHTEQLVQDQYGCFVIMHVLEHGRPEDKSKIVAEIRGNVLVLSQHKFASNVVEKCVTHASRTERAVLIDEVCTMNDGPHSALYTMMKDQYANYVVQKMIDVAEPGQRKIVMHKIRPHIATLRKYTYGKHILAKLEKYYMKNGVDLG
# Method in brief: as §1
# PUM1 PUF domain R3-LYM = PUM1 PUF domain R3-LYM (Homo sapiens, UniProt Q14671 828-1176, C935L;R936Y;Q939M)
# Method in brief: as §1
# PUM1 PUF domain R3-VFW = PUM1 PUF domain R3-VFW (Homo sapiens, UniProt Q14671 828-1176, C935V;R936F;Q939W)
# Method in brief: as §1
# PUM1 PUF domain R3-RTK = PUM1 PUF domain R3-RTK (Homo sapiens, UniProt Q14671 828-1176, C935R;R936T;Q939K)
# Method in brief: as §1
# PUM1 PUF domain R1-CCK = PUM1 PUF domain R1-CCK (Homo sapiens, UniProt Q14671 828-1176, S863C;R864C;Q867K)
# Method in brief: as §1
sequence,measurement,setting,value
GGCUAGAACUAGUGGAUCCCCCGGCGCCCGGCGGCUCGAGCCCGGGUAAGUGUGAAUAGUCUGCAUGCCGCCGGGCGCCAUGCCUGCAGGUCGACUCUAGAAAACAUG,binding signal,PUM1 PUF domain R5-TRS,2.97 log2 enrichment (interaction score)
GGCUAGAACUAGUGGAUCCCCCGGCGCCCGGCGGCUCGAGCCCGGGUAAGUGUUAAUAGUCUGCAUGCCGCCGGGCGCCAUGCCUGCAGGUCGACUCUAGAAAACAUG,binding signal,PUM1 PUF domain R5-PLK,2.84 log2 enrichment (interaction score)
same,binding signal,PUM1 PUF domain R5-TRS,3.03 log2 enrichment (interaction score)
GGCUAGAACUAGUGGAUCCCCCGGCGCCCGGCGGCUCGAGCCCGGGUAAGCGUAAAUAGUCUGCAUGCCGCCGGGCGCCAUGCCUGCAGGUCGACUCUAGAAAACAUG,binding signal,PUM1 PUF domain R8-KFS,3.24 log2 enrichment (interaction score)
same,binding signal,PUM1 PUF domain R8-RHK,3.29 log2 enrichment (interaction score)
GGCUAGAACUAGUGGAUCCCCCGGCGCCCGGCGGCUCGAGCCCGGGUAAGUGUAAAUAGUCUGCAUGCCGCCGGGCGCCAUGCCUGCAGGUCGACUCUAGAAAACAUG,binding signal,PUM1 PUF domain R4-PHT,6.07 log2 enrichment (interaction score)
same,binding signal,PUM1 PUF domain R6-CFM,3.02 log2 enrichment (interaction score)
same,binding signal,PUM1 PUF domain R3-LYM,4.11 log2 enrichment (interaction score)
same,binding signal,PUM1 PUF domain R8-RHK,2.95 log2 enrichment (interaction score)
same,binding signal,PUM1 PUF domain R5-TRS,2.85 log2 enrichment (interaction score)
same,binding signal,PUM1 PUF domain R3-VFW,4.87 log2 enrichment (interaction score)
GGCUAGAACUAGUGGAUCCCCCGGCGCCCGGCGGCUCGAGCCCGGGUAAGGGUAAAUAGUCUGCAUGCCGCCGGGCGCCAUGCCUGCAGGUCGACUCUAGAAAACAUG,binding signal,PUM1 PUF domain R8-RHK,3.54 log2 enrichment (interaction score)
GGCUAGAACUAGUGGAUCCCCCGGCGCCCGGCGGCUCGAGCCCGGGUAAGUGUACAUAGUCUGCAUGCCGCCGGGCGCCAUGCCUGCAGGUCGACUCUAGAAAACAUG,binding signal,PUM1 PUF domain R4-PHT,2.45 log2 enrichment (interaction score)
GGCUAGAACUAGUGGAUCCCCCGGCGCCCGGCGGCUCGAGCCCGGGUAAGUGUAAUUAGUCUGCAUGCCGCCGGGCGCCAUGCCUGCAGGUCGACUCUAGAAAACAUG,binding signal,PUM1 PUF domain R3-VFW,5.01 log2 enrichment (interaction score)
same,binding signal,PUM1 PUF domain R3-RTK,4.87 log2 enrichment (interaction score)
GGCUAGAACUAGUGGAUCCCCCGGCGCCCGGCGGCUCGAGCCCGGGUAAGUGUAAAUUGUCUGCAUGCCGCCGGGCGCCAUGCCUGCAGGUCGACUCUAGAAAACAUG,binding signal,PUM1 PUF domain R1-CCK,2.6 log2 enrichment (interaction score)
